Measured values as given in PubChem BioAssay AID624351 (Southern Research Specialized Biocontainment Screening …, 2012).
Among all 2,400 compounds or so, about 1,400 (58%) were called active. So high a share suggests a set chosen from earlier hits. The list shows a part of the results. Unmarked numbers belong to inactive results.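 Rule for the calls: active = inhibition of 30% or more at any tested dose; inconclusive = primary hits over the limit that were never retested; inactive = the rest.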

assay: ADP Hunter readout inhibition without MgcRacGAP – biochemical, coupled enzyme counter-screen, artefact control for MgcRacGAP inhibitor project, dose response (AID 624351); details: fluorescence, no MgcRacGAP; series mostly up to 80 µM;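 note: signal is the ADP detection kit reading of free GDP without any GAP enzyme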;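 for inhibition: 0% = median positive control wells and 100% = median negative control wells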

| Structure (SMILES) | IC50 | inhibition |
| --- | --- | --- |
| CCn1c(=O)c2c3c(sc2n2c(=S)[nH]nc12)CCC3 | 25 µM (active) | – |
| CN(C)c1ccc(/C=N/O)cc1 | 23.9 µM (active) | – |
| O=C1N/C(=C\c2ccc(O)cc2)C(O)=C1C=NCc1ccccc1 | 16 µM (active) | – |
| c1csc(CNc2ccc3c(c2)OCCO3)c1 | 69.2 µM (active) | – |
| COc1ccc(Nc2ccccc2)c(C)c1 | 37.4 µM (active) | – |
| NC(=O)N/N=C/c1ccc(N2CCOCC2)s1 | 45.8 µM (active) | – |
| Cc1cc(O)ccc1Nc1nc(-c2cccs2)cs1 | 44 µM (active) | – |
| CN(C)c1ccc2cc(S(=O)(=O)O)cc(O)c2c1 | 75 µM (active) | – |
| COc1ccccc1CNCC(=O)N1CC(=O)Nc2ccccc21 | inactive | – |
| Nc1cc(Br)c(N)c(Br)c1 | 10.6 µM (active) | – |
| CCn1c(=S)[nH]c2sc3c(c2c1=O)CCCC3 | 35 µM (active) | – |
| Cc1cc(O)ccc1N=Cc1c(C(F)(F)F)[nH][nH]c1=O | 32.8 µM (active) | – |
| Nc1ccc(OCCc2ccccc2)cc1 | 37.5 µM (active) | – |
| COc1ccc(O)c(/C=N/NC(=O)c2c(C)nnn2-c2nonc2N)c1 | inactive | – |
| Cc1ccc(S(=O)(=O)Nc2nsc(N)n2)cc1 | inactive | – |
| COc1cc2cc(NC(C)=O)cc(NCc3ccccc3)c2cc1OC | 61 µM (active) | – |
| CCOc1ccc(NCc2cccn2-c2nnc(N3CCC(C(=O)NCCCN4CCCCC4)CC3)s2)cc1 | 68.9 µM (active) | – |
| CC/C(=C\c1ccc(N(C)C)cc1)c1ccncc1 | 29.7 µM (active) | – |
| CN(CC(=O)NCc1ccncc1)S(=O)(=O)c1ccc(Cl)cc1 | inactive | – |
| Cc1nc2ncccn2c1-c1csc(Nc2ccc(O)cc2)n1 | 11.1 µM (active) | – |
| COc1cc(C=C2NC(=O)NC2=O)ccc1O | 19.4 µM (active) | – |
| COc1ccccc1CNCC(=O)NCc1ccc(C)cc1 | inactive | – |

| Structure (SMILES) | IC50 | inhibition |
| --- | --- | --- |
| Cc1nnc(N=c2ssnc2Cl)o1 | inactive | – |
| Cc1cc(C)nc(N/N=C/c2c[nH]c3ccccc23)n1 | 55.4 µM (active) | – |
| CSc1sccc1/C=C(/C#N)C(=O)c1ccco1 | inactive | – |
| Cn1nccc1C(=O)Nc1ccc(OC(=O)c2ccnn2C)cc1 | inactive | – |
| CC(=O)N1CCN(c2ccc(NCc3ccc(Br)o3)cc2)CC1 | 12.4 µM (active) | – |
| Cc1[nH]nc(-c2ccc(O)cc2O)c1Oc1ccccc1 | 34.3 µM (active) | – |
| COc1ccc(/C=N/Nc2cc(C)nc3ccc(OC)cc23)c(OC)c1 | inactive | – |
| O=C(N/N=C/c1ccc(O)c(O)c1)c1ccc(-n2cnnn2)cc1 | 18.7 µM (active) | – |
| CC(C)N(CCNCC(O)COc1ccc(C(C)(C)c2ccccc2)cc1)C(C)C (configuration not stated) | inactive | – |
| CCC(=Nc1ccc(N)cc1)C1=C(O)C(C(=O)OC)C(C)(C)CC1=O (configuration not stated) | 7.76 µM (active) | – |
| COc1ccc(C(=O)Nc2ccc(N3CCCCCC3)cc2)cc1S(=O)(=O)N1CCOCC1 | inactive | – |
| COc1cc(/C=C/C(=O)OCC(=O)N2CCCc3ccccc32)ccc1O | 27.8 µM (active) | – |
| CCOC(=O)C1CCCN(C2=NC(=O)/C(=C/c3ccc(O)c(OC)c3)S2)C1 (configuration not stated) | 22.8 µM (active) | – |
| Cc1sc2ncnc(N(C)CCc3ccccn3)c2c1C | inactive | – |
| COc1cc(C(C[N+](=O)[O-])c2c(N)n(C)c(=O)n(C)c2=O)ccc1O (configuration not stated) | inactive | – |
| CCN(CC)c1ccc(/C=N/NC(=O)OC)c(O)c1 | 62.6 µM (active) | – |
| COc1ccc(C(=O)CCNc2ccc3c(c2)OCCO3)cc1 | inactive | – |
| O=C(CNCc1ccco1)Nc1ccc(N2CCCCCC2)cc1 | inactive | – |
| Cc1ccc(NC(=O)CNCCCN2CCOCC2)cc1S(=O)(=O)N1CCCCC1 | inactive | – |
| O=c1[nH]c(/C=C\c2ccc(O)cc2)nc(O)c1[N+](=O)[O-] | 43.4 µM (active) | – |
| COc1ccc(CN2CCN(Cc3ccc4ccccc4c3)CC2)cc1OC | inactive | – |
| Cc1ccccc1N1C(S)=C(C#N)C(=O)NC1c1cccs1 (configuration not stated) | inactive | – |

| Structure (SMILES) | IC50 | inhibition |
| --- | --- | --- |
| CC(C)N=c1scc(-c2ccco2)n1/N=C/c1ccc(O)c(O)c1 | 63.8 µM (active) | – |
| COc1cc(/C=N/NC(=O)c2cccc(NC(=O)c3ccccc3C)c2)ccc1O | 34.4 µM (active) | – |
| CN(C)c1ncc(C2=C(Cl)C(=O)C(N3CCCC3)=C(Cl)C2=O)s1 | – | -12.5% [at 10 µM] |
| c1ccc(OCCCN2CCCC2)cc1 | inactive | – |
| Cc1ccc(NC(=O)CN2CCN(C)CC2)cc1Br | inactive | – |
| C=CCn1c(N/N=C/c2ccc(O)cc2)nc2ccccc2c1=O | 66.7 µM (active) | – |
| N#CC1=C(S)N(c2ccccc2)C(c2cccs2)NC1=O (configuration not stated) | inactive | – |
| CCN(CC)c1ccc(NC(=O)c2ccc(Br)o2)cc1 | 29.2 µM (active) | – |
| Cn1c(=O)[nH]c(=O)c2c1[nH]c(=S)n2Cc1ccccc1 | 19.2 µM (active) | – |
| Oc1ccc(/C=N/n2c(-c3ccco3)csc2=Nc2cccnc2)c(O)c1 | 34.3 µM (active) | – |
| COc1cc(/C=C/C(=O)OCC(=O)N2CC3(C)CC2CC(C)(C)C3)ccc1O (configuration not stated) | 44.7 µM (active) | – |
| CCOc1cc(/C=N/NC(=O)C(=O)N2CCCC2)ccc1O | 60.6 µM (active) | – |
| Nc1cc(SCc2ccc([N+](=O)[O-])cc2)ncn1 | inactive | – |
| CCOC(=O)C1CCCN(C2=NC(=O)/C(=C/c3ccc(O)c(OCC)c3)S2)C1 (configuration not stated) | 29.8 µM (active) | – |
| CCc1ccc(CNc2ccc(N3CCN(C(C)=O)CC3)cc2)cc1 | 9.1 µM (active) | – |
| COc1ccc(NC(=O)CNCc2cccs2)c(OC)c1 | inactive | – |
| COc1ccc(/C=N/Nc2ccccn2)cc1O | 81.8 µM (active) | – |
| Cc1nc(S/C(=C\c2ccc(-c3ccc(C(=O)O)c(Cl)c3)o2)C(=O)O)n[nH]1 | inactive | – |
| O=C1CCCCCN1Sc1ccccc1 | inactive | – |
| Cc1ccc(C)c(S(=O)(=O)N2CCN(CC(=O)N3CCc4ccccc4C3)CC2)c1 | inactive | – |
| CC(=O)N1CCN(c2ccc(NCc3cccc(C)c3)cc2)CC1 | 7.75 µM (active) | – |
| Cc1cc(NC(=O)CN2CCN(C)CC2)no1 | inactive | – |

| Structure (SMILES) | IC50 | inhibition |
| --- | --- | --- |
| Cc1cc(NC(=O)c2sc3ccccc3c2O)no1 | 74.8 µM (active) | – |
| CC(C(=O)N(C)Cc1ccccc1)N1CCN(C/C=C/c2ccccc2)CC1 (configuration not stated) | inactive | – |
| CCCCc1nc2ccccc2c(NC(=O)CN2CCN(C)CC2)c1CCC | inactive | – |
| COc1cc(/C=C2\C(=O)N(CCC#N)N=C2C)ccc1OCC(=O)Nc1ccccc1 | inactive | – |
| O=[S@]1Oc2ccccc2-c2ccccc21 | inactive | – |
| N#CC1(Nc2ccc(-c3ccc(NC4(C#N)CCCC4)cc3)cc2)CCCC1 | 11.6 µM (active) | – |
| Cc1ccc(-n2sc3ccccc3c2=O)cc1 | inactive | – |
| C/C=C/c1ccc(OCCCCN2CCN(CC)CC2)c(OC)c1 | inactive | – |
| COc1cc(/C=N/NC(=O)c2cc(C)oc2C)ccc1O | 49.8 µM (active) | – |
| N#CC1=C(S)N(c2ccccc2)C(c2ccc(-c3cccc(Cl)c3)o2)NC1=O (configuration not stated) | inactive | – |
| Nc1ccc(Nc2nc(-c3cc4ccccc4oc3=O)cs2)cc1 | inactive | – |
| O=C(CN1CCCCC1)Nc1ccc(N2CCCCCC2)cc1 | inactive | – |
| O=[N+]([O-])c1cccc(SSc2cccc([N+](=O)[O-])c2)c1 | inactive | – |
| Cc1ccc(-c2cc(C(=O)N3CCN(c4ccc(O)cc4)CC3)c3ccccc3n2)cc1 | 83.4 µM (active) | – |
| COc1ccc(-n2nc3c(c2NC(=O)CCCCl)CSC3)cc1 | inactive | – |
| CC1(C)C2CCC(CN=C(N)CSS(=O)(=O)O)C1C2 (configuration not stated) | inactive | – |
| COc1ccc(NCc2cccnc2)cc1 | 54.6 µM (active) | – |
| COc1cc(/C=N/NC(=O)c2cnccn2)ccc1O | 25.9 µM (active) | – |
| Oc1ccc(/C=N/Nc2ncnc3c2ncn3Cc2ccccc2)cc1O | 40.7 µM (active) | – |
| CN(C)c1ccc(NC(=O)CCN2C(=O)c3cccc([N+](=O)[O-])c3C2=O)cc1 | 72.7 µM (active) | – |
| Nc1ccc(N2CCOCC2)c(Cl)c1 | 51.3 µM (active) | – |
| COc1cc(C=c2c3ccccc3n3c2cc(-c2ccccc2)[n+]3C)cc(OC)c1OC | inactive | – |

| Structure (SMILES) | IC50 | inhibition |
| --- | --- | --- |
| COc1cc(CN2CCC(C(=O)NC3CCCC3)CC2)ccc1O | inactive | – |
| O=C1/C(=C\c2ccco2)CCC/C1=C\c1ccco1 | inactive | – |
| Cc1cccc(CN2CCN(Cc3ccco3)CC2)c1 | inactive | – |
| O=C(Nc1ccc(Oc2nnc(-c3ccccc3)c3ccccc23)cc1)c1ccccc1 | inactive | – |
| O=c1ccn(-c2ccccc2)[nH]1 | 51.3 µM (active) | – |
| Nc1ccc(-c2nc3ccc(N)cc3o2)cc1 | 44.4 µM (active) | – |
| COc1cc(/C=N/NC(=O)c2cccc([N+](=O)[O-])c2)ccc1O | 35.9 µM (active) | – |
| CN1CCCCCC1=Nc1ccccc1C#N | inactive | – |
| N#CCCN1CCN(CCC#N)c2ccccc21 | 20 µM (active) | – |
| c1cc2c(cc1NC1CCCCCC1)OCO2 | 45.1 µM (active) | – |
| O=C(CNCc1ccco1)Nc1ccc(Oc2ccccc2)cc1 | inactive | – |
| O=C(c1cc(C2CC2)nn1-c1ccccc1)N1CCN(c2ccc(O)cc2)CC1 | 42.2 µM (active) | – |
| COc1ccc(Br)cc1CN(C)CC(=O)NCCc1ccccc1 | inactive | – |
| CCn1c(SCC(=O)Nc2ccc(N(C)C)cc2)nnc1-c1cccc(C)c1 | 70.3 µM (active) | – |
| O=[N+]([O-])c1ccc(N2CCN(c3ccc(O)cc3)CC2)c(Cl)c1 | 40.4 µM (active) | – |
| COc1cc(/C=N/NC(=O)C2=NNC(=O)C2C)ccc1O (configuration not stated) | 74.7 µM (active) | – |
| COc1cc(/C=N/Nc2nn3cnnc3c3ccccc23)ccc1O | 58.4 µM (active) | – |
| O=c1c2ccc(F)cc2sn1-c1ccccc1 | inactive | – |
| CCN(CC)CCn1c2ccccc2c(=O)c2c(O)ccc(O)c21 | inactive | – |
